Screens (PubChem BioAssay)
Compounds with a hit are over-represented: about 8% of the library has one in this group of screens.
MCF10A rereplic: DNA re-replication induction in MCF 10a cells; MCF 10A DNA re-replication, Hoechst nuclear intensity, 48 h; Potency, µM (titrated, usually from 46.1 µM), inactives show top-dose activity, positive = re-replication, most hits filed as activators; 350,000 tested, 2.9% active; AID 624296; also: % of control where 0% means no effect; nearly all actives have a fitted effect of over 50% in size
SW480 rerep: induces DNA re-replication in SW480 colon adenocarcinoma cells; SW480 DNA re-replication, Hoechst DNA content imaging, 48 h; Potency, µM (titrated, usually from 46.1 µM), for inactives: at the top dose re-replication activation, actives largely listed as activators; 340,000 tested, 1.8% active; AID 624297; also: % of control where 0% means no effect; nearly all actives have a fitted effect of over 55% in size
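Per well, 250 cells were exposed to pinned compound for 48 hr. Nuclear DNA was visualised with Hoechst (40 min, 37 C) and total object intensity recorded by fluorescence scanning.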
KB-3-1 cytotox: kills parental KB-3-1 adenocarcinoma cells; KB-3-1 viability, CellTiter-Glo ATP luminescence, 72 h; Potency, µM (top dose mostly 46.1 µM), usual class: cytotoxic; 400,000 tested, 1.4% active; also: % is scaled to controls: 0 for no effect and ±100 for the full control effect; nearly all actives have a fitted effect of over 60% in size
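Cells are dispensed, compounds pinned in, plates held at 37 °C for 72 h, then CellTiter-Glo is added and luminescence read after 10 minutes. Cell line: parental KB-3-1 in phenol-red-free DMEM, 10% FBS.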
HT1080 IDH1KD tx: toxicity to HT-1080 IDH1 knockdown cells (counter line) | HT-1080 IDH1 knockdown viability, ATP luminescence, 48 h | Potency, µM (titrated, usually from 46.1 µM), without a hit: top-dose activity, negative = toxicity, most hits filed as cytotoxic | 360,000 tested, 2% active | AID 686971;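 also: 0% = DMSO wells and -100% = cell-free medium wells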
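Luminescent ATP read-out (CellTiter-Glo, 10 min at room temperature) after 48 h compound exposure at 37 °C gave viability of IDH1-knockdown HT-1080 cells. Activity was normalised to DMSO and cell-free wells, then fitted as concentration-response curves.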
KB-V1 cytotox: KB-V1 MDR subline cytotoxicity; 400,000 tested, 3.4% active; Potency, µM (doses to about 46.1 µM), usual class: cytotoxic; AID 1347076; KB-V1 MDR cells viability, CellTiter-Glo, 72 h; also: % is scaled to controls: 0 for no effect and ±100 for the full control effect; nearly all actives have a fitted effect of over 60% in size
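Cytotoxicity via CellTiter-Glo luminescence after 72 h compound exposure at 37 degrees C. Cells: drug-selected KB-V1 line, DMEM phenol-red free plus 10% FBS. Compounds tested at multiple concentrations; normalized data fitted to concentration-effect curves.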
HT1080NT lethal: kills 2HG-producing HT-1080-NT fibrosarcoma cells; HT-1080-NT fibrosarcoma viability, CellTiter-Glo ATP luminescence, 48 h; AID 686970; 360,000 tested, 1.6% active; Potency, µM (highest dose often 46.1 µM), for inactives: top-dose activity, negative = less viability, hits mostly cytotoxic;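 also: NT is the 2HG producing partner of a matched IDH1 knockdown line; 0% = DMSO-treated cells and -100% = media-only wells without cells; nearly all actives have a fitted effect of over 55% in size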
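750 cells/well, RPMI + 5% FBS; 2 h settle, compound pin-transfer, 48 h at 37 degrees C. CellTiter-Glo 10 min RT, luminescence. Normalized to DMSO and media-only wells.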
The depositor's hits bear a star; i = inactive; ? = inconclusive; / = no result shown; ! = repeats disagree; [ ] = remark or other dose. Calls follow the shape of the dose curve; as a rule, active = well fitted curve in the direction sought with a large enough effect; inconclusive = small, poorly fitted or top-dose-only effect, or another doubt; inactive = no such curve, though single readings can be large; an effect the other way counts as inactive or inconclusive. Potency is read from the fitted curve at half-maximal effect.

SMILES	MCF10A rereplic	SW480 rerep	KB-3-1 cytotox	HT1080 IDH1KD tx	KB-V1 cytotox	HT1080NT lethal
O=C(CCCC(=O)Nc1cccc(Br)c1)N/N=C/c1cc([N+](=O)[O-])ccc1O	-2%	?	?	?	i	-27%
Cc1ccc(C(C(=O)NC2CCCCC2)N(C(=O)Cc2c[nH]c3ccccc23)c2ccccc2C)o1 (stereo not given)	?	?	?	23µM*	?	15µM*
COc1cc(C2c3cc4c(cc3OC(NCc3ccccc3)C2C)OCO4)cc(OC)c1OC (stereo not given)	1.6µM*	4.6µM*	0.58µM*	1.2µM*	?	1.6µM*
CCCCOc1ccc(C2C(C(=O)c3ccc(C)o3)=C(O)C(=O)N2CC2CCCO2)cc1 (stereo not given)	-2%	?	?	-15%	12µM*	-8%
CCn1cc(C(=O)NCc2ccco2)c(=O)c2cc(S(=O)(=O)N3CCC(C)CC3)ccc21	23%	4%	?	?	5.8µM*	?
CCCCN(CCCNC(=O)c1c(C)oc2nc[nH]c(=O)c12)Cc1ccccc1	/	/	i	/	i	/
COc1ccc(C(=O)N2c3ccccc3C(=O)OC2c2ccc3c(c2)OCO3)cc1 (stereo not given)	4%	5%	i	-3%	i	-1%
COc1ccc(CCNC(=O)c2nn(C)c3c2CS(=O)(=O)c2ccccc2-3)cc1OC	?	23µM*	i	11%	i	6%
CCCn1c(SCC#N)nc2c(c1=O)C1(CCCC1)Cc1ccccc1-2	?	2%	i	?	i	?
COc1ccccc1N1CCN(S(=O)(=O)CCNC(=O)Cc2ccc(F)cc2)CC1	8%	?	?	?	18µM*	-27%
Cc1ccc(-c2nc(N)sc2-c2ccc(C)cc2)cc1	23µM*	3%	?	?	?	?
CCOC(=O)Cc1ccc(Nc2nc3cc(-c4sccc4C)sc3c(=O)n2C)cc1	/	/	10µM*	4.6µM*	15µM*	8.2µM*
Cc1cccc(-n2c(=O)c(C#N)cc3c(=O)n4ccccc4nc32)c1	?	16µM*	i	12%	i	8%
OC1(c2cccc(C(F)(F)F)c2)CCN(c2ncnc3c2[nH]c2ccc(F)cc23)CC1	?	?	i	18µM*	i	23µM*
COc1ccccc1NS(=O)(=O)c1cc(NC(=O)CCC(=O)c2cccs2)ccc1Cl	1%	-2%	i	-19%	i	-12%
CCOCCCn1c(=N)c(C(=O)NCc2ccc3c(c2)OCO3)cc2c(=O)n3cccc(C)c3nc21	?	?	6.5µM*	?	i	3%[9.24 µM]
CC(CC(=O)Nc1ccc(Cl)c([N+](=O)[O-])c1)c1ccccc1 (stereo not given)	?	?	?	?	i	?
COc1cc2nc(NCCc3ccc(Cl)cc3)n3nc(-c4ccccc4)nc3c2cc1OC	/	/	i	/	i	/
COC(=O)C(=NNc1c(C)n(C)n(-c2ccccc2)c1=O)C(=O)OC	1%	7%	i	30%	i	?
CN(C)c1ccc(NC(=O)CSc2nc3ccccc3c(=O)n2C2CCCCC2)cc1	?	1%	i	0%	i	-1%
O=[N+]([O-])c1cccc(S(=O)(=O)Nc2ccc(Cc3ccncc3)cc2)c1	17%	-27%	i	-4%	16µM*	9%
COc1ccc(NC(=O)CCCc2nc(-c3ccco3)no2)c(OC)c1	/	/	i	/	i	/
COC(=O)[C@@]1(Cc2ccc(OC)cc2)[C@H]2c3cc(C(=O)N4CCCC4)n(Cc4ccsc4Br)c3C[C@H]2CN1C(=O)c1ccccc1	/	/	18µM*	?	?	?
Cc1cccc(N2CCN(C(=O)c3cnn(-c4ccc(F)cc4F)c3C3CCN(C(=O)OC(C)(C)C)CC3)CC2)c1C	/	/	?	/	i	/
CCc1ccc(CNC(=O)c2c3c(nc4ccccc24)C(=O)N(C2CCCCC2)C3)cc1	/	/	i	/	13µM*	/
O=C(NCCCn1ccnc1)c1ccc(Br)o1	3%	5%	i	6%	i	3%
Cc1cc(NS(=O)(=O)c2ccccc2)cc(Cl)c1O	2%	9%	i	-8%	16µM*	-10%
